This note sets out measurements from ChEMBL document CHEMBL2218924, “A broad activity screen in support of a chemogenomic map for kinase signalling research and drug discovery” (Biochem J, 2013).

Assay [1] has as its target T1, cGMP-dependent protein kinase 1 (Homo sapiens) (UniProt Q13976).
T1 sequence (whole entry): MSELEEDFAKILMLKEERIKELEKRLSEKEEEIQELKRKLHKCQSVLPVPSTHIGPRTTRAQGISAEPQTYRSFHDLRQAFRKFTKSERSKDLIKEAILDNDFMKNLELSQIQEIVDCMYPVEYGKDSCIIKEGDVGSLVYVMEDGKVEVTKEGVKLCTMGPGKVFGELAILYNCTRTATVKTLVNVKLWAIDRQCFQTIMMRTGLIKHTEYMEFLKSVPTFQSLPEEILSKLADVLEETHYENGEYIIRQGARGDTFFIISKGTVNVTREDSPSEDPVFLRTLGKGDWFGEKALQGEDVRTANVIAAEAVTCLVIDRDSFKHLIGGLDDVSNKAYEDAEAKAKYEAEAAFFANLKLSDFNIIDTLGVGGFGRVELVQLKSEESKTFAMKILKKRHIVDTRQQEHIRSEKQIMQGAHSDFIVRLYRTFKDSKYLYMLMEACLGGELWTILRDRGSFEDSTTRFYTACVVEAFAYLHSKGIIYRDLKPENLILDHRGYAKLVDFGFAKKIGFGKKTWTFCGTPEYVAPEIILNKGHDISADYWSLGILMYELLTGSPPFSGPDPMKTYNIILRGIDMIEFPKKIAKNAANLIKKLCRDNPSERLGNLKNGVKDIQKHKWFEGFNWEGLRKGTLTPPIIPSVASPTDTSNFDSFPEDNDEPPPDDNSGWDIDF
The note with it: at 10 µM.

Assay [2] deals with T1, cGMP-dependent protein kinase 1 (Homo sapiens). Conditions: at 1 µM.
Assay [3] concerns the target T2, MAP kinase-activated protein kinase 5 (Homo sapiens) (UniProt Q8IW41).
T2 sequence (whole entry): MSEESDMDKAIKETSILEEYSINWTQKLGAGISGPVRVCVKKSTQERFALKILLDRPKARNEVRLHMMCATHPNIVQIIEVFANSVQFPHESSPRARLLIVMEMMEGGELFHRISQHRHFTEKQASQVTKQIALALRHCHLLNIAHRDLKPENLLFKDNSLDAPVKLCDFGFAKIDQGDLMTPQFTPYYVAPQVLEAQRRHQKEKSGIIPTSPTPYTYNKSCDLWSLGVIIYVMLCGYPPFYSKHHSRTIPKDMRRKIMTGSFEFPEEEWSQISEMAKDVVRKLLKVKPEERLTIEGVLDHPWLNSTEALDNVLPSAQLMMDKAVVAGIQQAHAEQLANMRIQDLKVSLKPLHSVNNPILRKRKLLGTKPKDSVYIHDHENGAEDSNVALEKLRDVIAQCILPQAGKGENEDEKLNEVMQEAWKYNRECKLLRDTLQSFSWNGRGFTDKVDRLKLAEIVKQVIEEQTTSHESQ
The note with it: at 1 µM.

Assay [4] concerns the target T2, MAP kinase-activated protein kinase 5 (Homo sapiens). Conditions: at 10 µM.
The target of assay [5] is Serine/threonine-protein kinase N2 (Homo sapiens) (UniProt Q16513). The note with it: at 1 µM.
Sequence of Serine/threonine-protein kinase N2 (Homo sapiens) (Q16513 whole entry, looked up): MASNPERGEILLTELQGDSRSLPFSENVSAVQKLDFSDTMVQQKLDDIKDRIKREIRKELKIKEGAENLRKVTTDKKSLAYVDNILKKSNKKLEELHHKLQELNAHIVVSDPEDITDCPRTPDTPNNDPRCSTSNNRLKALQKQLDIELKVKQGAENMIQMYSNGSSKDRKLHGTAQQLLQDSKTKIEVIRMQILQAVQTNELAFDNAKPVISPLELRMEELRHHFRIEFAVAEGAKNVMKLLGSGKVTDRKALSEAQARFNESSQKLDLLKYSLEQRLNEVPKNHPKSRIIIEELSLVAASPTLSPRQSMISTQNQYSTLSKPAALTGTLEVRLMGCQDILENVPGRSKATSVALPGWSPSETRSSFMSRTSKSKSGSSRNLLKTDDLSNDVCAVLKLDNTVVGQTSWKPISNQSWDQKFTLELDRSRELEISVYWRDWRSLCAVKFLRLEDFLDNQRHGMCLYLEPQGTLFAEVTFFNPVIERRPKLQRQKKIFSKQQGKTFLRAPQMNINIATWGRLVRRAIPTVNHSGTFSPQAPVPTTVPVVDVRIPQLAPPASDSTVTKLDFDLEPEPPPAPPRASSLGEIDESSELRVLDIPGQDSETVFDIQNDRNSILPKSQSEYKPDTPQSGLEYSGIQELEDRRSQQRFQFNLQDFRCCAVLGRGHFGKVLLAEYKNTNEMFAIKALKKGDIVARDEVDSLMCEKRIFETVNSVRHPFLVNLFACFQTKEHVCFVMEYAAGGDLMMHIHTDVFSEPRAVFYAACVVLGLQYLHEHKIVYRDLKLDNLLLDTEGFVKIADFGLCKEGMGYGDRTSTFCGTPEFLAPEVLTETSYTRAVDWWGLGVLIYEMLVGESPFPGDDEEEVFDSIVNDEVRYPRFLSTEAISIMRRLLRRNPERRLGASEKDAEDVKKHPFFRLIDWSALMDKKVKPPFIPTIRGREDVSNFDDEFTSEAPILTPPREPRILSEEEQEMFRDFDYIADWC
Assay [6] has the same target. The note with it: at 10 µM.
Assay [7] addresses Tyrosine-protein kinase FRK (Homo sapiens) (UniProt P42685). The note with it: at 1 µM.
Assay [8] shares this target. Conditions: at 10 µM.
In assay [9] the target is T3, Phosphorylase b kinase gamma catalytic chain, liver/testis isoform (Homo sapiens) (UniProt P15735).
T3 sequence (whole entry): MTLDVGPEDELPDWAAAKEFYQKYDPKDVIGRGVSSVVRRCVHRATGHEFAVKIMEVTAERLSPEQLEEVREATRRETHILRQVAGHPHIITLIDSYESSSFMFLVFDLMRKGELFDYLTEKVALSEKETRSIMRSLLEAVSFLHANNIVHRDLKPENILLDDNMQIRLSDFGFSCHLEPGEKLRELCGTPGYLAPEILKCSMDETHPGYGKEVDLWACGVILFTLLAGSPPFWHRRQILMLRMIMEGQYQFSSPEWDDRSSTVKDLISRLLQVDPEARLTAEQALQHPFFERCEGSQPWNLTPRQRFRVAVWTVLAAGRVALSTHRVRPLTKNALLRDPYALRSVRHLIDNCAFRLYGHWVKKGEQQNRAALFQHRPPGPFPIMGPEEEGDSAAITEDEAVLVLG
The note with it: at 1 µM.

In assay [10] the target is T3, Phosphorylase b kinase gamma catalytic chain, liver/testis isoform (Homo sapiens). The note with it: at 10 µM.
In assay [11] the target is Serine/threonine-protein kinase pim-1 (Homo sapiens) (UniProt P11309). Conditions: at 1 µM.
Sequence of Serine/threonine-protein kinase pim-1 (Homo sapiens) (P11309 whole entry, looked up): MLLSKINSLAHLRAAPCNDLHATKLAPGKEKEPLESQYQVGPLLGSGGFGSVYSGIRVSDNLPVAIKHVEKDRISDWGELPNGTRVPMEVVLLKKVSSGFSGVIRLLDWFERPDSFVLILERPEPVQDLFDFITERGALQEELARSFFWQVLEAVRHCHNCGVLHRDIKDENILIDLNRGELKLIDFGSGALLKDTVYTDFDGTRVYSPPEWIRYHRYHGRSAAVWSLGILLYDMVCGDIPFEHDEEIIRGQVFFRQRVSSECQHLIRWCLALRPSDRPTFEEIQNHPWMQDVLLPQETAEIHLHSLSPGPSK
The target is the same in assay [12]. The note with it: at 10 µM.
The target of assay [13] is Serine/threonine-protein kinase pim-2 (Homo sapiens) (UniProt Q9P1W9). The note with it: at 1 µM.
Sequence of Serine/threonine-protein kinase pim-2 (Homo sapiens) (Q9P1W9 whole entry, looked up): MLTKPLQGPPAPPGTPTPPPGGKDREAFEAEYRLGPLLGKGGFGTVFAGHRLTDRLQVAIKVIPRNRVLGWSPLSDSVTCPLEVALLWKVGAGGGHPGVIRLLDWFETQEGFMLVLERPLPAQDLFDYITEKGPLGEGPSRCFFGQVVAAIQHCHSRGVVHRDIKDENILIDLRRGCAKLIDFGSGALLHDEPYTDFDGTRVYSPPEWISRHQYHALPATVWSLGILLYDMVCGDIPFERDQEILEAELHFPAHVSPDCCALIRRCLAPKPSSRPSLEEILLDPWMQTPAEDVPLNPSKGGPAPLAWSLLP
Assay [14] has the same target. The note with it: at 10 µM.
Assay [15] has as its target Serine/threonine-protein kinase pim-3 (Homo sapiens) (UniProt Q86V86). Conditions: at 1 µM.
The target is the same in assay [16]. Conditions: at 10 µM.
For assay [17], the target named is Serine/threonine-protein kinase PLK1 (Homo sapiens) (UniProt P53350). The note with it: at 1 µM.
Sequence of Serine/threonine-protein kinase PLK1 (Homo sapiens) (P53350 whole entry): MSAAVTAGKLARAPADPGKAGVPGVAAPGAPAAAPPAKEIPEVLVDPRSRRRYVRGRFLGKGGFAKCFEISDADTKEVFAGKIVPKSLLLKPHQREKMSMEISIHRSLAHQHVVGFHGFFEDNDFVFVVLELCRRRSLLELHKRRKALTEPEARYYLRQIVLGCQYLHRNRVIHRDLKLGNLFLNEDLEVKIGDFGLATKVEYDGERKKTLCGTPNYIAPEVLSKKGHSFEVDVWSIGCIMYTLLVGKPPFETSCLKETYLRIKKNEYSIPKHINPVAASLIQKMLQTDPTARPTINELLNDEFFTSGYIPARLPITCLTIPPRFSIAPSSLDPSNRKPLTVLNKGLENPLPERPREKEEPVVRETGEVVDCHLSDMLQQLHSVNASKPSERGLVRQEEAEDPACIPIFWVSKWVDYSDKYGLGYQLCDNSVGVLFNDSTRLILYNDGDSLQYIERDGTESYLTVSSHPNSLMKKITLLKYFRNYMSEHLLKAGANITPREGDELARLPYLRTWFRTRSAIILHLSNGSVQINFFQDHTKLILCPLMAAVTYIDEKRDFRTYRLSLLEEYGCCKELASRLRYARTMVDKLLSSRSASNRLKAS
Assay [18] concerns the target T1, cGMP-dependent protein kinase 1 (Homo sapiens). The note with it: at 1 µM. This is another data set of the same source.
For assay [19] the target is unchanged. The note with it: at 10 µM. The source holds these as a separate data set.
Assay [20] concerns the target Serine/threonine-protein kinase PLK1 (Homo sapiens) (UniProt P53350). The note with it: at 10 µM.

The structures appear in SMILES notation.

Sequence of Tyrosine-protein kinase FRK (Homo sapiens) (P42685 whole entry): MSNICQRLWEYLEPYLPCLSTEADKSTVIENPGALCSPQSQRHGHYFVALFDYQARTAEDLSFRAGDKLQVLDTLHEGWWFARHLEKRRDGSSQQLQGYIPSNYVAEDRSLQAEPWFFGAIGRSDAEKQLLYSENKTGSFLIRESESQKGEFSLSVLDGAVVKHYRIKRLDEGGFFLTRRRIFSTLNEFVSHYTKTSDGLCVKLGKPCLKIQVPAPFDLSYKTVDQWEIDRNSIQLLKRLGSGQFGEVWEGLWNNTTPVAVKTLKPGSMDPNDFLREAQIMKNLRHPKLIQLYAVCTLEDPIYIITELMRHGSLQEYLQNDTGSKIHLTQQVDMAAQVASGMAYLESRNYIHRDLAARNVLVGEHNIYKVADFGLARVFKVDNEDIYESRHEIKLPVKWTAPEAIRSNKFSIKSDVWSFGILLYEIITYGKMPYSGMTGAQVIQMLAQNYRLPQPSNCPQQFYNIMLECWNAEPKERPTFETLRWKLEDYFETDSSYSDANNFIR

Take `CCCCc1c(-c2ccc(OC)cc2)[nH]c2nccnc12`: the residual activity in [1] amounted to 116%; in assay [2], 107%; in [3], 73%; in assay [4], 108%; in [5], 88%; in assay [6], 76%. Further, the residual activity in assay [7] is 60%; in assay [8], 51%; in assay [9], 113%; in assay [10], 109%; in assay [11] it was 109%; in [12] it was 88%. For the same compound, the residual activity was 112% in assay [13]; 104% in assay [14]; 104% in assay [15]; 113% in assay [16]; 81% in [17].

Consider `Oc1cccc(-c2nc(N3CCOCC3)c3oc4ncccc4c3n2)c1`, for which the residual activity in assay [18] is 120%; in [19] it was 90%; in [3] it was 98%; in assay [11], 88%; in [12], 86%; in assay [15], 98%. Besides, the residual activity in assay [16] is 98%.

As to `CC(C)(C)c1nc2c3ccc(F)cc3c3c(=O)[nH]ccc3c2[nH]1`, the residual activity in [18] stood at 45%; in assay [1], 45%; in assay [2], 30%; in assay [19], 19%; in [3], 47%; in assay [4] it was 45%. Moreover, the residual activity turned out to be 29% in assay [5]; 39% in [6]; 74% in assay [7]; 60% in assay [8]; 41% in [9]; 24% in assay [10].

For `COc1cc2nccc(Oc3ccc(NC(=O)Nc4cc(C)on4)c(Cl)c3)c2cc1OC`, the residual activity came to 101% in assay [18]; 97% in assay [1]; 105% in assay [2]; 99% in assay [3]; 70% in assay [4]; 97% in assay [5]. For the same compound, the residual activity in [6] is 108%; in assay [7], 2%; in [8], -3%; in assay [14], 103%; in [15], 107%; in [16], 105%.

Take `Nc1ncnc2c1c(-c1ccc(Oc3ccccc3)cc1)cn2C1CCCC1`: the residual activity in assay [18] worked out at 102%; in [1], 96%; in assay [2], 82%; in [19], 72%; in assay [3], 90%; in [4] it was 46%. Moreover, the residual activity in [5] came out at 87%; in assay [6], 100%; in assay [7], 2%; in assay [8], 2%; in assay [9], 97%; in assay [10], 95%. In addition, the residual activity in assay [11] amounted to 103%; in [12], 88%; in [13], 106%; in assay [15] it was 88%; in [16], 88%; in assay [17], 83%. In assay [20], the residual activity is 50%.

Turning to `c1ccc(-c2cnc(Nc3ccc(OCCN4CCCC4)cc3)s2)cc1`, the residual activity was found to be 122% in assay [18]; 136% in [1]; 70% in [2]; 77% in [19]; 120% in assay [3]; 111% in assay [4]. Also, the residual activity in assay [5] turned out to be 102%; in [6] it was 100%; in assay [7], 72%; in assay [8] it was 16%; in [10], 54%; in [11], 113%. Besides, the residual activity amounted to 104% in assay [12], 111% in assay [13] and 105% in assay [14].

As for `O=c1cc(N2CCNCC2)oc2c(-c3ccccc3)cccc12`, the residual activity turned out to be 84% in assay [2]; 81% in assay [19]; 93% in [3]; 99% in [4]; 105% in assay [5]; 101% in assay [6]. Further, the residual activity in assay [8] turned out to be 104%; in assay [9] it was 84%; in assay [10], 92%; in assay [11] it was 84%; in [12], 54%; in assay [13] it was 100%. In addition, the residual activity in assay [15] came to 88%; in assay [16] it was 76%; in assay [17] it was 82%; in [20], 55%.

As for `COc1ccc2c(c1)c(C1=C(c3c[nH]c4ccccc34)C(=O)NC1=O)cn2CCCN(C)C`, the residual activity in assay [1] is 28%; in assay [2], 64%; in assay [19], 22%; in [5], 68%; in assay [6] it was 25%; in assay [7] it was 97%. Moreover, the residual activity in assay [11] is 11%; in assay [12], 1%; in assay [13], 36%; in assay [14], 9%; in [15] it was 57%; in [16], 17%.

`O=C(CCCc1ccc(-c2ccccc2F)cc1)Nc1ccc(O)cc1`: the residual activity stood at 98% in [18]; 100% in assay [1]; 97% in [2]; 72% in [19]; 64% in [4]; 100% in assay [5]. The residual activity worked out at 79% in assay [6]; 97% in [7]; 112% in assay [8]; 109% in assay [9]; 112% in assay [10]; 100% in assay [11]. In addition, the residual activity turned out to be 97% in assay [12]; 139% in [14]; 96% in assay [15]; 97% in [16]; 93% in assay [17]; 103% in [20].

Take `O=C1Nc2ccc(Cl)cc2/C1=C/c1cc(Cl)c(O)c(Cl)c1`: the residual activity in assay [18] was determined as 84%; in [1], 79%; in assay [2], 79%; in assay [19] it was 44%; in [3] it was 95%; in assay [4], 17%. Also, the residual activity in assay [5] was found to be 99%; in [6], 94%; in [7], 56%; in assay [8] it was 5%; in [9], 94%; in assay [10] it was 83%. Moreover, the residual activity came out at 24% in [11]; 5% in [12]; 17% in [13]; 3% in assay [14]; 77% in assay [15]; 30% in assay [16]. Moreover, the residual activity is 83% in assay [17] and 62% in assay [20].

As to `O=C(Nc1nc2ccccc2n1CCN1CCOCC1)c1cccc([N+](=O)[O-])c1`, the residual activity was 100% in [18]; 101% in [1]; 83% in assay [2]; 88% in assay [19]; 78% in assay [5]; 115% in [6]. The values for the residual activity in assay [13] and in [14] were 100% and 78%, respectively.

As for `CSc1nc(-c2ccc(F)cc2)c(-c2ccnc(NC(C)c3ccccc3)c2)[nH]1` (centres undefined), the residual activity in assay [18] is 85%; in [1], 86%; in [19] it was 84%; in assay [6], 94%; in [7], 90%; in assay [8] it was 94%. Moreover, the residual activity in [11] was determined as 85%; in [12], 53%.

For `O=C1NC(=O)c2c1c1c3ccccc3[nH]c1n1cncc21`, the residual activity was 82% in [18]; 89% in [1]; 99% in assay [2]; 70% in [19]; 97% in assay [3]; 71% in [4]. In addition, the residual activity in assay [5] was determined as 69%; in assay [6] it was 61%; in [7], 87%; in [8], 63%; in assay [9], 95%; in [10], 70%. For the same compound, the residual activity in assay [11] was determined as 6%; in assay [12], 2%; in assay [13], 5%; in assay [14], 0%; in [15] it was 14%; in assay [16], 17%. Further, the residual activity in [17] turned out to be 62%; in assay [20] it was 60%.
